Measurements from PubChem BioAssay (NCI).
Compounds without any hit were thinned out: in the full panel of roughly 83,000, 20% have a hit.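 Note: values are percent growth. 100 is the growth of untreated cells, values between 100 and 0 indicate rising inhibition; between -100 and 0 indicates cell death.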 Calls of active or inactive are those of the source. Rule for the calls: active = growth percent below 10; inactive = the rest.

What was measured:
Test in all cases: NCI-60 one-dose screen, 48 h (100 = growth as untreated, 0 = no growth, -100 = all killed)
Conditions in all cases: 10 µM
NCI-H23 lung = system: NCI-H23 lung
NCI-H226 lung = system: NCI-H226 lung
NCI-H322M lung = system: NCI-H322M lung
HOP-62 NSCLC = system: HOP-62 NSCLC
NCI-H460 lung = system: NCI-H460 lung
NCI-H522 lung = system: NCI-H522 lung
A549/ATCC NSCLC = system: A549/ATCC NSCLC
786-0 renal = system: 786-0 renal
COLO 205 colon = system: COLO 205 colon
DU-145 prostate = system: DU-145 prostate
K-562 leukemia = system: K-562 leukemia
MALME-3M melanoma = system: MALME-3M melanoma
MDA-MB-231 breast = system: MDA-MB-231 breast
RXF 393 renal = system: RXF 393 renal
SF-268 CNS = system: SF-268 CNS
SF-295 CNS = system: SF-295 CNS
SF-539 CNS = system: SF-539 CNS
UACC-257 melanoma = system: UACC-257 melanoma
M14 melanoma = system: M14 melanoma
HCT-15 colon = system: HCT-15 colon

Measured: growth

COc1cc(-c2nn3c(/C=C4/C(=O)Nc5ccccc54)c(-c4ccc(C)cc4)nc3s2)cc(OC)c1OC
inactive: NCI-H23 lung 51.2% | NCI-H226 lung 96.4% | NCI-H322M lung 73.5% | HOP-62 NSCLC 79.5% | NCI-H460 lung 29% | NCI-H522 lung 58% | A549/ATCC NSCLC 29.8% | 786-0 renal 70.9% | COLO 205 colon 68.5% | DU-145 prostate 14% | K-562 leukemia 55.7% | MDA-MB-231 breast 50.6% | RXF 393 renal 63.7% | SF-268 CNS 15.9% | SF-295 CNS 74.1% | SF-539 CNS 81.8% | UACC-257 melanoma 34.4% | M14 melanoma 42.9% | HCT-15 colon 58.9%
active: MALME-3M melanoma -23.8%

O=C(Nc1ccc(OS(=O)(=O)c2ccccc2)cc1)C12CC3CC(CC(C3)C1)C2
active: COLO 205 colon -0.16%
inactive: NCI-H23 lung 51.5% | NCI-H226 lung 60.4% | NCI-H322M lung 68.7% | HOP-62 NSCLC 74.4% | NCI-H460 lung 35.5% | NCI-H522 lung 50.9% | A549/ATCC NSCLC 41.6% | 786-0 renal 57.5% | DU-145 prostate 71.6% | K-562 leukemia 13% | MALME-3M melanoma 55.8% | MDA-MB-231 breast 19.9% | RXF 393 renal 26.8% | SF-268 CNS 78.6% | SF-295 CNS 45.6% | SF-539 CNS 19.7% | UACC-257 melanoma 37.8% | M14 melanoma 47.2% | HCT-15 colon 29.9%

CC(=O)[C@H]1CC[C@H]2[C@@H]3CCC4=CC(=O)C=C[C@]4(C)[C@H]3CC[C@]12C
inactive: NCI-H23 lung 90% | NCI-H226 lung 88.4% | NCI-H322M lung 97% | HOP-62 NSCLC 100% | NCI-H460 lung 96.1% | NCI-H522 lung 81.4% | A549/ATCC NSCLC 94.4% | 786-0 renal 99.8% | COLO 205 colon 119% | DU-145 prostate 108% | K-562 leukemia 76.6% | MALME-3M melanoma 89.3% | MDA-MB-231 breast 100% | RXF 393 renal 125% | SF-268 CNS 102% | SF-295 CNS 92.5% | SF-539 CNS 87.9% | UACC-257 melanoma 87.8% | M14 melanoma 107% | HCT-15 colon 106%

O=C1/C(=C\c2ccc(F)cc2)CN(C(=O)c2ccccc2F)C/C1=C\c1ccc(F)cc1
active: NCI-H226 lung -32.9% | HOP-62 NSCLC -15.5% | NCI-H522 lung -69.5% | 786-0 renal -51% | COLO 205 colon -42.9% | DU-145 prostate -10.4% | K-562 leukemia -0.921% | MALME-3M melanoma -55.2% | MDA-MB-231 breast -38.7% | RXF 393 renal -83.2% | SF-268 CNS 0.452% | SF-295 CNS -30.7% | SF-539 CNS 0.221% | UACC-257 melanoma -28.2% | M14 melanoma -48.4% | HCT-15 colon -16.3%
inactive: NCI-H23 lung 16.4% | NCI-H322M lung 77.6% | NCI-H460 lung 17.8% | A549/ATCC NSCLC 12.9%

O=C1/C(=C/c2ccc([N+](=O)[O-])s2)Oc2ccccc21
active: NCI-H23 lung -37% | NCI-H226 lung -0.59% | NCI-H322M lung -21.5% | HOP-62 NSCLC 3.77% | NCI-H460 lung -27.7% | NCI-H522 lung -68.8% | A549/ATCC NSCLC -22.2% | 786-0 renal -37% | COLO 205 colon -69.2% | DU-145 prostate 4.99% | K-562 leukemia -14.5% | MALME-3M melanoma -60.9% | MDA-MB-231 breast -70.3% | RXF 393 renal -81.1% | SF-268 CNS -54.2% | SF-295 CNS -37.4% | SF-539 CNS -77% | UACC-257 melanoma -54.6% | M14 melanoma -40.9% | HCT-15 colon -15.5%

CCOC(=O)C(CSC(c1ccccc1)(c1ccccc1)c1ccccc1)NC(=O)C(CSC(c1ccccc1)(c1ccccc1)c1ccccc1)NC(c1ccccc1)(c1ccccc1)c1ccccc1 (stereo not given)
inactive: NCI-H23 lung 116% | NCI-H226 lung 93.5% | NCI-H322M lung 101% | HOP-62 NSCLC 101% | NCI-H460 lung 106% | NCI-H522 lung 99.4% | A549/ATCC NSCLC 95.1% | 786-0 renal 104% | COLO 205 colon 112% | DU-145 prostate 115% | K-562 leukemia 112% | MALME-3M melanoma 108% | MDA-MB-231 breast 108% | RXF 393 renal 97.4% | SF-268 CNS 110% | SF-295 CNS 86.7% | SF-539 CNS 112% | UACC-257 melanoma 88.8% | M14 melanoma 111% | HCT-15 colon 100%

Cc1cccc(NC2=C(C#N)C(=O)NC3(CCCC3)S2)c1
active: UACC-257 melanoma -4.62%
inactive: NCI-H23 lung 100% | NCI-H226 lung 96.5% | NCI-H322M lung 112% | HOP-62 NSCLC 98.7% | NCI-H460 lung 107% | NCI-H522 lung 15.8% | A549/ATCC NSCLC 30.2% | 786-0 renal 103% | COLO 205 colon 127% | DU-145 prostate 117% | K-562 leukemia 95.3% | MALME-3M melanoma 104% | MDA-MB-231 breast 110% | RXF 393 renal 102% | SF-268 CNS 103% | SF-295 CNS 108% | SF-539 CNS 91.5% | M14 melanoma 105% | HCT-15 colon 95.8%

CC(=O)N(C)c1ccc(Nc2ccc(Nc3ccc(N(C)C(C)=O)cc3)c3c2C(=O)c2ccccc2C3=O)cc1
inactive: NCI-H23 lung 87.3% | NCI-H226 lung 84.2% | NCI-H322M lung 75.4% | HOP-62 NSCLC 75.2% | NCI-H460 lung 64.9% | NCI-H522 lung 53.8% | A549/ATCC NSCLC 63.5% | 786-0 renal 78.7% | COLO 205 colon 70.6% | DU-145 prostate 91.2% | K-562 leukemia 55.8% | MALME-3M melanoma 113% | MDA-MB-231 breast 49.3% | RXF 393 renal 81.7% | SF-268 CNS 76.5% | SF-295 CNS 81.2% | SF-539 CNS 76.3% | UACC-257 melanoma 74.5% | M14 melanoma 86.1% | HCT-15 colon 79.8%

CCCC#CCN(CC)CC
inactive: NCI-H23 lung 111% | NCI-H226 lung 107% | NCI-H322M lung 108% | HOP-62 NSCLC 117% | NCI-H460 lung 107% | NCI-H522 lung 97.6% | A549/ATCC NSCLC 93.8% | 786-0 renal 100% | COLO 205 colon 110% | DU-145 prostate 123% | K-562 leukemia 103% | MALME-3M melanoma 111% | MDA-MB-231 breast 109% | RXF 393 renal 112% | SF-268 CNS 111% | SF-295 CNS 80.2% | SF-539 CNS 99.6% | UACC-257 melanoma 93.6% | M14 melanoma 108% | HCT-15 colon 99.6%

COc1ccc(-c2nn(-c3cccc(NC(=O)Nc4ccc(Cl)c(C(F)(F)F)c4)c3)cc2-c2ccncc2)cc1Cl
inactive: NCI-H226 lung 22.4% | NCI-H322M lung 19.1% | HOP-62 NSCLC 25.2% | 786-0 renal 19% | DU-145 prostate 22.7% | K-562 leukemia 15.4% | RXF 393 renal 19.3% | SF-268 CNS 31% | HCT-15 colon 16.3%
active: NCI-H23 lung 9.49% | NCI-H460 lung 1.08% | NCI-H522 lung -8.34% | A549/ATCC NSCLC 8.45% | COLO 205 colon -33.3% | MALME-3M melanoma -8.87% | MDA-MB-231 breast 0.455% | SF-295 CNS -2.09% | SF-539 CNS -7.12% | UACC-257 melanoma -7.89% | M14 melanoma 6.17%

COc1cc(-c2cc(/C=C3\C(=O)Nc4cc(Cl)ccc43)[nH]n2)cc(OC)c1OC
inactive: NCI-H23 lung 69.7% | NCI-H226 lung 50.4% | NCI-H322M lung 47.5% | HOP-62 NSCLC 43.3% | NCI-H460 lung 34.7% | NCI-H522 lung 31.9% | A549/ATCC NSCLC 43% | 786-0 renal 93.7% | DU-145 prostate 43.8% | K-562 leukemia 23.4% | MDA-MB-231 breast 34.2% | RXF 393 renal 75.3% | SF-268 CNS 56.7% | SF-295 CNS 32.6% | SF-539 CNS 48.9% | UACC-257 melanoma 78% | M14 melanoma 19.6% | HCT-15 colon 13.6%
active: COLO 205 colon 7.07% | MALME-3M melanoma -22.9%

CCN1Cc2c(/C=C/c3ccccc3)nc3ccc(OC)cc3c2N(c2cccc(Cl)c2)C1
inactive: NCI-H23 lung 59.1% | NCI-H226 lung 92% | NCI-H322M lung 90.7% | HOP-62 NSCLC 107% | NCI-H460 lung 71.7% | NCI-H522 lung 63.7% | A549/ATCC NSCLC 33.6% | 786-0 renal 72.3% | COLO 205 colon 81.8% | DU-145 prostate 112% | K-562 leukemia 51.1% | MALME-3M melanoma 95.9% | MDA-MB-231 breast 74% | RXF 393 renal 107% | SF-268 CNS 102% | SF-295 CNS 92.8% | SF-539 CNS 75.1% | UACC-257 melanoma 41.5% | M14 melanoma 78.4% | HCT-15 colon 57.8%

COc1cccc(Cn2c(-c3nonc3N)nc3ccccc32)c1
active: NCI-H460 lung 6.52% | NCI-H522 lung -18.4% | COLO 205 colon -53.3% | DU-145 prostate 4.99% | K-562 leukemia 9.47% | RXF 393 renal -40.1% | SF-295 CNS -26.9% | SF-539 CNS -34.6%
inactive: NCI-H23 lung 24.2% | NCI-H226 lung 49.2% | NCI-H322M lung 38.8% | HOP-62 NSCLC 29.9% | A549/ATCC NSCLC 16.4% | 786-0 renal 36.9% | MALME-3M melanoma 68.3% | MDA-MB-231 breast 27.7% | SF-268 CNS 42% | UACC-257 melanoma 49.2% | M14 melanoma 20.4% | HCT-15 colon 24.1%
